According to PubChem BioAssay (NCATS):
Records with an inconclusive call do not appear. A call without a number means that no potency is given here. Activity calls are given as the source filed them. Unless noted, the call rests on the fitted dose curve; in most records, active means well fitted curve in the direction sought with a large enough effect; inconclusive means small, poorly fitted or top-dose-only effect, or another doubt; inactive means no such curve, though single readings can be large; an effect the other way counts as inactive or inconclusive.

Tests used:
[1] = qHTS assay for measurement of the activity of small molecule inhibitors on Zika virus induced Caspase-3 activity in human iPSC derived neural progenitor cells (hNPCs) (AID 1224857); details: hNPCs ZIKV-induced caspase-3/7, Caspase-Glo luminescence, 6 h; series mostly up to 45.7 µM; further: nearly all actives have a fitted effect of over 65% in size
Summary of the method: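 Zika virus (2 FFU/cell) infection of human iPSC-derived NPCs, 6 h, following 1 h compound preincubation. Read-out: Caspase-Glo 3/7 luminescence.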

[2] = qHTS assay for measurement of the activity of small molecule inhibitors on Zika virus induced Caspase-3 activity in human astrocytoma cells (AID 1224859); details: SNB-19 ZIKV-induced caspase-3/7, luminescence, 6 h; series mostly up to 45.7 µM
Summary of the method: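 Caspase activation in ZIKV-infected SNB-19 cells (2 FFU/cell, 6 h) measured by Caspase-Glo 3/7 luminescence after 30 min RT; compound pre-incubated 1 h; normalised to uninfected and infected controls.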

[3] = qHTS assay to identify small molecule inhibitors of chordoma cells - UCH-1 (AID 1259355); details: UCH-1 chordoma viability, CellTiter-Glo, 48 h, combination, with auranofin plus four topoisomerase inhibitors; series mostly up to 46.1 µM; further: nearly all actives have a fitted effect of over 55% in size
Summary of the method: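 A 48hr growth-inhibition format: each drug tested at 15 concentrations together with added auranofin, camptothecin, doxorubicin, rubitecan and topotecan, with cell viability quantified as CellTiter-Glo luminescence.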

[4] = qHTS assay to identify small molecule inhibitors of chordoma cells - UCH-2 (AID 1259356); details: UCH-2 chordoma viability, CellTiter-Glo ATP luminescence, 48 h; series mostly up to 46.1 µM
[5] = NS1 protein of Zika virus - qHTS assay to identify small molecule inhibitors in human HEK 293 cells (AID 1347053); details: HEK293 ZIKV MR766 infection, NS1 TR-FRET, 24 h; series mostly up to 46.1 µM; further: nearly all actives have a fitted effect of over 55% in size; further: potency means the concentration at half of the fitted maximal effect
Summary of the method: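 Read-out is a two-antibody TR-FRET for ZIKV NS1, normalized between uninfected cells and infected cells. Compound added 1 h before MR766 infection at MOI 0.5; human HEK 293 cells incubated 24 h, 37 C.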

[6] = molecular target: Atrial natriuretic peptide receptor 1 (Homo sapiens) (UniProt P16066); assay: Natriuretic polypeptide receptor (hNpr1) antagonism - Pilot screen (AID 1347049; calls by dose curve;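 further: HEK293 cells with hNpr1 and GloSensor cGMP luciferase stimulated by 0.1 nM hNppA; agonist-evoked cGMP luminescence read 20 min after hNppA addition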); details: hNpr1 cells, antagonist mode cGMP read-out; series mostly up to 57.5 µM
Summary of the method: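 Cells expressing receptor plus cGMP biosensor are seeded and incubated overnight at 37C, then loaded with GloSensor reagent (2% final) at room temperature for 2 h. Library compounds go on for 30 min. A pre-read precedes agonist (hNppA, 0.1 nM final) and a 20-min readout.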

[7] = molecular target: T1, Tyrosine-protein phosphatase non-receptor type substrate 1 (Homo sapiens) + Leukocyte surface antigen CD47 (Homo sapiens) (UniProt P78324+Q08722); assay: CD47-SIRPalpha protein protein interaction - LANCE assay qHTS validation (AID 1347057; active means well fitted curve in the direction sought with a large enough effect in the signal ratio, with a control signal flat, not every such curve was filed as active; the % refers to the signal ratio); details: Recombinant CD47-His / biotin-SIRPalpha, TR-FRET ratio; series mostly up to 38.3 µM
Summary of the method: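 Inhibition of soluble CD47/SIRPalpha ectodomain association by titrated compounds, measured as 665/615 nm time-resolved FRET ratio after sequential 30 min room-temperature incubations.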

[8] = P-glycoprotein substrates identified in KB-3-1 adenocarcinoma cell line, qHTS therapeutic library screen (AID 1346986); details: KB-3-1 parental cells viability, CellTiter-Glo, 72 h; at 44.5 µM (top of the series) unless noted; further: nearly all actives have a fitted effect of over 60% in size
Summary of the method: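 72 h cell-killing screen, 500 cells/well, CellTiter-Glo luminescence. Paired lines KB-3-1/KB-8-5-11; P-gp dependence checked by tariquidar co-treatment and HEK-293 MDR-19 versus empty-vector cells.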

[9] = P-glycoprotein substrates identified in KB-8-5-11 adenocarcinoma cell line, qHTS therapeutic library screen (AID 1346987); details: KB-8-5-11 (P-gp overexpressing) viability, CellTiter-Glo, 72 h; series mostly up to 44.5 µM; further: nearly all actives have a fitted effect of over 65% in size; further: potency means the concentration at half of the fitted maximal effect
Summary of the method: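 Compounds are pinned in dose-response onto KB-8-5-11 cells (500 cells/well, colchicine-free medium) and left 72 h at 37 degree C. CellTiter-Glo luminescence then yields AC50 values.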

[10] = Natriuretic polypeptide receptor (hNpr1) antagonism - Pilot counterscreen GloSensor control cell line (AID 1347045; calls by dose curve); details: HEK293 cGMP GloSensor cells, SNP-stimulated luminescence, 20 min; series mostly up to 38.3 µM
Summary of the method: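 Control counterscreen: luciferase cGMP-biosensor HEK293 cells (no Npr1) received compound for 30 min at room temperature after GloSensor substrate loading. Luminescence was measured before and 20 min after soluble guanylyl cyclase activation by 50 uM nitroprusside.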

[11] = molecular target: T1, Tyrosine-protein phosphatase non-receptor type substrate 1 (Homo sapiens) + Leukocyte surface antigen CD47 (Homo sapiens); assay: CD47-SIRPalpha protein protein interaction - HTRF assay qHTS validation (AID 1347058; active means well fitted curve in the direction sought with a large enough effect in the signal ratio, not every such curve was filed as active; the % refers to the signal ratio); details: TR-FRET HTRF CD47-His / biotin-SIRPalpha binding, ratio 665/615; series mostly up to 38.3 µM
Summary of the method: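 Soluble extracellular domains (6His-CD47, Avi-tag-biotinylated SIRPalpha) in PBS pH 7.4 with 0.05% IGEPAL CA-630. Compounds were preincubated 30 min at RT with CD47 and anti-His-Eu, then SIRPalpha and SAV-XL665 were added. TR-FRET 665/615 ratio.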

[12] = qHTS profiling of the MIPE4 collection as inhibitors of Plasmodium falciparum (3D7) proliferation (AID 743344; call rule not given here); details: P. falciparum 3D7 in erythrocytes, SYBR Green DNA fluorescence, 72 h; at 28.5 µM (top of the series)
Summary of the method: (§1)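 Parasite DNA was quantified by SYBR Green I fluorescence (ex 485, em 535 nm) after overnight lysis in saponin/Triton buffer at room temperature. Cultures at 0.3% parasitemia and 2.5% hematocrit were first exposed to compound for 72 h at 37 C; signals were normalised to artemisinin (0.29 uM) and vehicle wells.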

[13] = qHTS profiling of the MIPE4 collection as inhibitors of Plasmodium falciparum (DD2) proliferation (AID 743345; call rule not given here); details: P. falciparum Dd2 in erythrocytes, SYBR Green DNA, 72 h; at 28.5 µM (top of the series)
Summary of the method: as §1

[14] = qHTS profiling of the MIPE4 collection as inhibitors of Plasmodium falciparum (DD2) proliferation (Rep 2) (AID 743346; call rule not given here); details: P. falciparum Dd2 in erythrocytes, SYBR Green DNA, 72 h; at 28.5 µM (top of the series)
Summary of the method: as §1

[15] = qHTS profiling of the MIPE4 collection as inhibitors of Plasmodium falciparum (HB3) proliferation (AID 743347; call rule not given here); details: P. falciparum HB3 in erythrocytes, SYBR Green DNA, 72 h; at 28.5 µM (top of the series)
Summary of the method: as §1

T1 sequence (P78324 whole entry, looked up, the tested form may be a part): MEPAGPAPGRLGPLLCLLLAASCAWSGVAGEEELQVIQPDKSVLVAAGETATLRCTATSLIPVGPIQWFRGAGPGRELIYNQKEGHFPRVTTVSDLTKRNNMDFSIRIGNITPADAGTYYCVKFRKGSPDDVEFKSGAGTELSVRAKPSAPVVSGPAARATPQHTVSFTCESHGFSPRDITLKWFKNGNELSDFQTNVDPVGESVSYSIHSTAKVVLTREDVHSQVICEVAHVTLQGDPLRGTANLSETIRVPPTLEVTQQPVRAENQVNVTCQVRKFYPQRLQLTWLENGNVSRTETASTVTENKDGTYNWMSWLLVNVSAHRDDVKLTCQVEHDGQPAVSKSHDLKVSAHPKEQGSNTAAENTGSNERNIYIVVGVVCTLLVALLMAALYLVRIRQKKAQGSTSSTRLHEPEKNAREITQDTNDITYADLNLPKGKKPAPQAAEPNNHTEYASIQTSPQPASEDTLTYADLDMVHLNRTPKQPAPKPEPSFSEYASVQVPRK
T1 sequence (Q08722 whole entry, looked up, the tested form may be a part): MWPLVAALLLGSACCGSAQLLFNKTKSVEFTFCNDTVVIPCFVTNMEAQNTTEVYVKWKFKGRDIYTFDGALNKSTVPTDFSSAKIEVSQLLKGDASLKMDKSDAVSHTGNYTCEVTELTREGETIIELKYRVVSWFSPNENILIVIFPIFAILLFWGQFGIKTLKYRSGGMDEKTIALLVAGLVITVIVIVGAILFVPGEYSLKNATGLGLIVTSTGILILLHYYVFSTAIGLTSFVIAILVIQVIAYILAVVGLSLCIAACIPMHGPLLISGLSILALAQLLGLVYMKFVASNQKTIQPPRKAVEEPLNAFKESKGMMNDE
Chain of Atrial natriuretic peptide receptor 1 (Homo sapiens) (P16066 whole entry, looked up): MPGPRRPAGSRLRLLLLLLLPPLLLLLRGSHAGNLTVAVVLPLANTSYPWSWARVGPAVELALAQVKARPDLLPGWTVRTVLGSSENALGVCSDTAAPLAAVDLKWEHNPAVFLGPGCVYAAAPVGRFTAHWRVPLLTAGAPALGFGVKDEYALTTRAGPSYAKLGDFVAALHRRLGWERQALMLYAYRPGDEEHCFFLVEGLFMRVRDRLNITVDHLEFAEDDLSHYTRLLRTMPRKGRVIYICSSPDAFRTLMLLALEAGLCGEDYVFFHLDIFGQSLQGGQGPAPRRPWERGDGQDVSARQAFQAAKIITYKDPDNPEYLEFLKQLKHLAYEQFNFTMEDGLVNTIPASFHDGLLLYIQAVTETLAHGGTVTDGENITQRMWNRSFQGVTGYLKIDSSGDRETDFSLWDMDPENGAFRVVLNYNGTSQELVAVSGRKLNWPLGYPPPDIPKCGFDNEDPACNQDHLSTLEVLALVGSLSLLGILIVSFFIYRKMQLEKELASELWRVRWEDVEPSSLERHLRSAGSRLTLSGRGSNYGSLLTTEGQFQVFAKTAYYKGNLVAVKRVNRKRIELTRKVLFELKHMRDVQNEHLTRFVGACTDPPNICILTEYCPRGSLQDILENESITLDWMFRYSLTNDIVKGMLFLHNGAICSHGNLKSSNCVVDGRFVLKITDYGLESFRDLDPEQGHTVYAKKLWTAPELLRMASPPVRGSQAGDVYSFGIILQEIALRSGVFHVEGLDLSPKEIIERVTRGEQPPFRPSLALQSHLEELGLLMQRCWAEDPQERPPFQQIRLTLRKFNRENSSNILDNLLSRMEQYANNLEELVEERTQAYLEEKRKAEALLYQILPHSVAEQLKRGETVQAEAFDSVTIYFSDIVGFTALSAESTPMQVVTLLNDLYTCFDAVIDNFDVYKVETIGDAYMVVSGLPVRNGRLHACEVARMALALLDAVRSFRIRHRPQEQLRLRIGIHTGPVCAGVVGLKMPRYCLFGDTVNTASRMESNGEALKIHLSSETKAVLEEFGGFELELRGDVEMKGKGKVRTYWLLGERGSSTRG

CCN(CC)CCNC(C(=O)OCCC(C)C)c1ccccc1 (stereo not drawn)
outcome [1]: inactive | outcome [2]: inactive | Potency [3]: inactive | outcome [4]: inactive | Potency [5]: inactive

COC(=O)C1=C(C)NC(C)=C(C(=O)OC)C1c1ccccc1[N+](=O)[O-]
outcome [1]: inactive | outcome [2]: inactive | Potency [3]: inactive | outcome [4]: inactive | outcome [6]: inactive | Potency [5]: inactive | outcome [7]: inactive

CC(C(O)c1ccc(O)cc1)N1CCC(Cc2ccccc2)CC1 (stereo not drawn)
outcome [1]: inactive | outcome [2]: inactive | outcome [4]: inactive | outcome [8]: inactive [at 17.4 µM] | Potency [9]: inactive | outcome [10]: inactive | outcome [6]: inactive | Potency [5]: inactive | outcome [7]: inactive | outcome [11]: inactive

COCCOC(=O)C1=C(C)NC(C)=C(C(=O)OC/C=C/c2ccccc2)C1c1cccc([N+](=O)[O-])c1 (stereo not drawn)
outcome [1]: inactive | outcome [2]: inactive | Potency [3]: inactive | outcome [4]: inactive | outcome [6]: inactive | outcome [7]: inactive

O=C1NC(=O)[C@@]2(CCOc3ccc(F)cc32)N1
outcome [1]: inactive | outcome [2]: inactive | Potency [3]: inactive | outcome [4]: inactive | outcome [7]: inactive | outcome [11]: inactive

CCCCC/C(C=O)=C\c1ccccc1
outcome [1]: inactive | outcome [2]: inactive | Potency [3]: inactive | outcome [4]: inactive | Potency [9]: inactive | Potency [5]: inactive

CSc1ccc2c(c1)N(CCC1CCCCN1C)c1ccccc1S2 (stereo not drawn)
parasite growth, % of DMSO control [12]: 12.9% | parasite growth remaining, % of DMSO control (lower = more inhibition) [13]: 10.4% | parasite growth, % of control (lower = inhibition) [14]: 30.8% | growth, % of control [15]: 4.65% | outcome [1]: inactive | outcome [2]: inactive | outcome [4]: inactive | Potency [9]: 18.4 µM (active) | Potency [5]: inactive | outcome [7]: inactive | outcome [11]: inactive

Nc1cc(=O)[nH]c(N)n1
outcome [1]: inactive | outcome [2]: inactive | Potency [9]: inactive | outcome [6]: inactive | outcome [7]: inactive

CC(CN(C)C)CN1c2ccccc2CCc2ccccc21 (stereo not drawn)
outcome [1]: inactive | outcome [2]: inactive | outcome [4]: inactive | outcome [10]: inactive | outcome [6]: inactive | Potency [5]: inactive | outcome [7]: inactive | outcome [11]: inactive

NC(N)=NCCC[C@H](N)C(=O)O
outcome [1]: inactive | outcome [2]: inactive | Potency [9]: inactive | outcome [6]: inactive | Potency [5]: inactive

CN(C)CCCN1c2ccccc2Sc2ccc(Cl)cc21
outcome [1]: inactive | outcome [2]: inactive | outcome [4]: inactive | outcome [10]: inactive | outcome [6]: inactive | Potency [5]: 7.08 µM (active) | outcome [7]: inactive

OCCN1CCN(CCCN2c3ccccc3Sc3ccc(Cl)cc32)CC1
outcome [1]: inactive | outcome [2]: inactive | outcome [4]: inactive | outcome [6]: inactive

CC[C@H]1CN2CCc3cc(OC)c(OC)cc3[C@@H]2C[C@@H]1C[C@H]1NCCc2cc(OC)c(OC)cc21
outcome [1]: inactive | outcome [2]: inactive | outcome [10]: inactive | outcome [6]: inactive | Potency [5]: inactive | outcome [7]: inactive | outcome [11]: inactive

CN(C)CCOC(C)(c1ccccc1)c1ccccn1 (stereo not drawn)
outcome [1]: inactive | outcome [2]: inactive | outcome [10]: inactive | outcome [6]: inactive | outcome [7]: inactive | outcome [11]: inactive

CNCCCC1c2ccccc2C=Cc2ccccc21
outcome [1]: inactive | outcome [2]: inactive | outcome [4]: inactive | outcome [10]: inactive | outcome [6]: inactive | Potency [5]: inactive | outcome [7]: inactive

CN(C)CCCN1c2ccccc2CCc2ccccc21
outcome [1]: inactive | outcome [2]: inactive | Potency [9]: 9.2 µM (active) | outcome [10]: inactive | outcome [6]: inactive | Potency [5]: inactive | outcome [7]: inactive | outcome [11]: inactive

N=c1c[n+](N2CCOCC2)[n-]o1
outcome [1]: inactive | outcome [2]: inactive | outcome [10]: inactive | outcome [6]: inactive | Potency [5]: inactive | outcome [7]: inactive

C[C@]12CC[C@@H]3c4ccc(O)cc4CC[C@H]3[C@@H]1CCC2=O
outcome [1]: inactive | outcome [2]: inactive | outcome [10]: inactive | outcome [6]: inactive | Potency [5]: inactive | outcome [7]: inactive | outcome [11]: inactive

CC(C)(C)[C@]1(O)CCN2C[C@H]3c4ccccc4CCc4cccc(c43)[C@@H]2C1
outcome [1]: inactive | outcome [2]: inactive | outcome [10]: inactive | outcome [6]: inactive | Potency [5]: inactive | outcome [7]: inactive | outcome [11]: inactive
